Assay results: PubChem BioAssay (NCI)
This is part of a sample that, as a whole, favours compounds with a hit. Of some 79,000 tested, about 15% had one in any assay. Cut-off read from the data, not from the text of the source: active = growth inhibition above about 70%; inactive = the rest.

What was measured:
[1] = NCI Yeast Anticancer Drug Screen. Data for the rad50 strain (AID 155);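 note: 0% = growth of vehicle-only cultures of the same strain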; conditions: S. cerevisiae rad50 strain growth inhibition; at 50.0 µM; stronger effect = higher value
In short: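 Readout: growth inhibition relative to vehicle-treated cultures. Compound exposure was carried out in a genetically defined yeast strain deficient in DNA damage repair.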

[2] = NCI Yeast Anticancer Drug Screen. Data for the mec2-1 strain (AID 157); conditions: S. cerevisiae mec2-1 strain, at 50.0 µM, stronger effect = higher value
In short: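 Mutant yeast (mec2-1) grown with compound; growth inhibition relative to vehicle control reported.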

[3] = NCI Yeast Anticancer Drug Screen. Data for the sgs1 mgt1 strain (AID 161);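 note: 0% = growth of cultures given vehicle only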; conditions: S. cerevisiae sgs1 mgt1 strain, at 50.0 µM, stronger effect = higher value
In short: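 Percent growth inhibition was derived by comparing compound-exposed mutant yeast with vehicle-exposed cultures. The strain carries alterations in DNA damage repair.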

[4] = NCI Yeast Anticancer Drug Screen. Data for the cln2 rad14 strain (AID 165);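 note: 0% = growth equal to vehicle treated cultures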; conditions: S. cerevisiae cln2 rad14 strain, at 50.0 µM, stronger effect = higher value
In short: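 Readout is yeast growth inhibition versus vehicle-treated controls, using a strain with cln2 and rad14 alterations exposed to compound.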

[5] = NCI Yeast Anticancer Drug Screen. Data for the bub3 strain (AID 167); conditions: S. cerevisiae bub3 mutant strain, at 50.0 µM, stronger effect = higher value
In short: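 Readout: yeast growth inhibition, expressed relative to vehicle-only wells. The test organism is a mutant strain from a panel with lesions in DNA repair or checkpoint genes.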

[6] = NCI Yeast Anticancer Drug Screen. Data for the mlh1 rad18 strain (AID 175); conditions: S. cerevisiae mlh1 rad18 strain growth inhibition; at 50.0 µM; stronger effect = higher value
In short: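 Genetically defined yeast (DNA repair-deficient) exposed to compounds; growth inhibition determined relative to vehicle.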

Measured: growth inhibition

CSc1nc2c(ncn2C2OCC(O)C(O)C2O)c(=O)n1C (stereo unspecified)
inactive: [1] 12% | [2] 7.7% | [3] -24.2% | [4] 29.6% | [5] -4.35% | [6] 15.6%

CC1(C)C=C(C(=O)ON2C(=O)CCC2=O)C(C)(C)N1O
inactive: [1] -4.85% | [2] -25.9% | [3] -14.5% | [4] 12.7% | [5] -19.1% | [6] -16.1%

COc1ccccc1NC(=S)N/C=C(\C#N)c1nc2ccccc2s1
inactive: [1] -28.4% | [2] 5.95% | [3] -8.9% | [4] 3.45% | [5] 2.3% | [6] -3%

COc1ccc(-c2nn(CCO)c(=O)c(C#N)c2-c2ccc(OC)cc2)cc1
inactive: [1] 28.9% | [2] 1.3% | [3] 6.65% | [4] 7.3% | [5] 13.7% | [6] 5.9%

Cc1cccc(Nc2nc(NNC(=O)Cc3ccccc3)nc(NNC(=O)c3ccncc3)n2)c1
inactive: [1] 17.4% | [2] -12.9% | [3] 42.2% | [4] 33.4% | [5] 22.6% | [6] 18.8%

O=c1c2ccccc2c(=O)n2n1C1CCC2C1
inactive: [1] 7.05% | [2] -0.55% | [3] -7.9% | [4] -3.75% | [5] 1.85% | [6] -6.15%

CC1=CC(=O)C2CC1C2(C)C (stereo unspecified)
inactive: [1] 6.55% | [2] -0.5% | [3] 0.5% | [4] 4.75% | [5] 4.6% | [6] -5.2%

Cc1cc(=O)c2c([nH]1)c1c(c3[nH]c(C)cc(=O)c32)Oc2ccccc2O1
inactive: [1] 65.2% | [2] 5% | [3] -2.95% | [4] -10.6% | [5] -5.55% | [6] 27.9%

CC(/C=C/C=C(\C)C(=O)O)=C\C=C\C=C(C)\C=C\C=C(/C)C(=O)O
inactive: [1] -0.8% | [2] -21% | [3] 3.7% | [4] 6.6% | [5] -9.05% | [6] 17.9%

CC(C)(C)C1=CC(=O)CCC1
inactive: [1] -37.6% | [2] -31.2% | [3] -16.4% | [4] -8.1% | [5] -26.9% | [6] 5.65%

COC(C(O)C(O)C(O)C(O)CO)n1cnc2cncnc21 (stereo unspecified)
inactive: [1] 4.05% | [2] 5.45% | [3] 7.8% | [4] 2.9% | [5] -4.2% | [6] 2.45%

CC12CCC(=O)C=C1CCC1C2CCC2(C)C1CCC2(O)C(=O)Cn1c(=O)[nH]cc(F)c1=O (stereo unspecified)
inactive: [1] -0.8% | [2] -1.2% | [3] 5.75% | [4] 10.8% | [5] -1.2% | [6] 11.4%

CC1CC[P+](C)(c2ccccc2)c2ccccc21 (stereo unspecified)
inactive: [1] 26% | [2] 15.7% | [3] 1.6% | [4] -4.6% | [5] 2.75% | [6] 20.6%

NC(=O)c1ccccc1OCC(=O)O
inactive: [1] 6.65% | [2] -1.2% | [3] 4.2% | [4] 15.8% | [5] -6.45% | [6] 19.1%

N#CCCc1ccc[nH]1
inactive: [1] -15.8% | [2] -8.45% | [3] -7.95% | [4] 10.6% | [5] 5.6% | [6] -5.85%

C=C1C(=O)OC2CC(C)C(C(CC(C)=O)OC(C)=O)=CCC12 (stereo unspecified)
inactive: [1] 0.6% | [2] 5.1% | [3] 3.6% | [4] 6.8% | [5] 6.1% | [6] -53.7%

COc1ccc(NC(=O)C(F)(F)F)cc1
inactive: [1] 9.3% | [2] 3.85% | [3] 10.4% | [4] -2.2% | [5] 0.55% | [6] 1.75%

[N-]=[N+]=NC(=O)c1cnn(-c2ccccc2)c1N
inactive: [1] 9.65% | [2] 18.9% | [3] 9.4% | [4] -27.4% | [5] 14.6% | [6] 2.2%

CC(=O)SC12CCCN1C(=O)C1(SC(C)=O)CCCN1C2=O (stereo unspecified)
inactive: [1] 40.5% | [2] 26.4% | [3] 45.2% | [4] -28.9% | [5] 3.3% | [6] 37%

Nc1cc(S(=O)(=O)O)cc2cccc(S(=O)(=O)O)c12
inactive: [1] 7% | [2] -7.7% | [3] 0.35% | [4] -20.6% | [5] 25.2% | [6] 30.8%

Cn1c(Cc2ccccc2)c([N+](=O)[O-])c(=O)n(C)c1=O
inactive: [1] -0.2% | [2] -5.25% | [3] -2.1% | [4] -8.2% | [5] -6.35% | [6] -2.4%

C[Si](C)(C)CCCO
inactive: [1] 0.25% | [2] 17.8% | [3] 3.3% | [4] 6.9% | [5] 9.25% | [6] 10%

NC(=O)C1C(=O)NC(=O)C1=O (stereo unspecified)
inactive: [1] -21.5% | [2] -17.9% | [3] -8.75% | [4] -7.7% | [5] -9.75% | [6] -22.4%

CC1(c2ccccc2)SCCS1
inactive: [1] 4.9% | [2] 2.05% | [3] -7.7% | [4] -34.3% | [5] -13.9% | [6] -6.4%

NCC(=O)c1cc2ccccc2[n+]([O-])c1
inactive: [1] 1.6% | [2] -4.45% | [3] 1.8% | [4] -51.2% | [5] -8.5% | [6] -14.4%

O=C(O)CN1C(=O)/C(=C\c2ccc3ccccc3n2)SC1=S
inactive: [1] 1.9% | [2] 18.9% | [3] 2.85% | [4] -14.1% | [5] 0.4% | [6] 20.6%

O=C1N/C(=N\OCCc2ccccc2)CC(NOCCc2ccccc2)N1 (stereo unspecified)
inactive: [1] -0.2% | [2] 18.8% | [3] 2.25% | [4] -11.6% | [5] 40.5% | [6] 7.5%

O=S(=O)(Cl)c1cc(Cl)ccc1Cl
inactive: [1] 24.8% | [2] -19.8% | [3] -17.1% | [4] -72.2% | [5] -3.6% | [6] -4.1%

O=C(c1ccccc1)C12CCC3CC(CC(C3)C1)C2
inactive: [1] -18.1% | [2] 8.25% | [3] 11.5% | [4] 6.05% | [5] 16.4% | [6] 9.65%

COc1cc2c[n+]3ccc4ccccc4c3c(N)c2cc1OC
inactive: [1] 16% | [2] -8.2% | [3] -10.6% | [4] 15.8% | [5] 5.9% | [6] -4.85%

Cc1cccc(NC(=O)/C=C/C(=O)O)c1
inactive: [1] -31.9% | [2] -41% | [3] -17.9% | [4] -20.9% | [5] -29.6% | [6] -45.1%

Cc1cccc(C(C)C)c1NC(=O)/C(Cc1c([N+](=O)[O-])cccc1[N+](=O)[O-])=N/NC(=O)CC#N
inactive: [1] -0.15% | [2] -3.6% | [3] 13.8% | [4] 11.2% | [5] -23.2% | [6] 4.8%

COc1ccc(-c2cc(=O)c3c(O)c(OC)c(O)c(OC)c3o2)cc1OC
inactive: [1] -0.4% | [2] -37.5% | [3] 5.1% | [4] 5.15% | [5] 29.7% | [6] 20%

O=C1C2CC3CC(C2)CC1C3
inactive: [1] 15.1% | [2] -4.5% | [3] 37% | [4] 9.25% | [5] 6.05% | [6] 14.9%

CC(CCl)NS(=O)(=O)c1ccccc1 (stereo unspecified)
inactive: [1] 2.1% | [2] 2.85% | [3] -2.85% | [4] 0.85% | [5] -7.5% | [6] -8.05%

COc1cc2c(cc1OC)-c1c(C)c3ccc(OC)c(NCCO)c3c[n+]1CC2
inactive: [1] -43.2% | [2] -10% | [3] -29.7% | [4] -17% | [5] -0.4% | [6] -8.3%

CCC(C)(C(=O)O)c1ccccc1 (stereo unspecified)
inactive: [1] 4.1% | [2] -5.85% | [3] -3.95% | [4] -15.1% | [5] -42.5% | [6] 15.7%

CC1=Nc2ccccc2NC2(C1)C(C1COC(C)(C)O1)OC1OC(C)(C)OC12 (stereo unspecified)
inactive: [1] 9.95% | [2] 13.8% | [3] 20.3% | [4] 21.5% | [5] 2.1% | [6] 17.9%

CCOC(=O)c1cc(CC)sc1N
inactive: [1] -1.55% | [2] -9.75% | [3] 10.7% | [4] -10.2% | [5] 12.2% | [6] -12.5%

Cc1ccc(SCC(CF)OC(C)n2cnc3c(=O)[nH]c(N)nc32)cc1 (stereo unspecified)
inactive: [1] 9.8% | [2] 6.1% | [3] -27.4% | [4] 23.4% | [5] 7.55% | [6] -46.5%

Brc1ccc(C(c2ccc(Br)cc2)C(Br)(Br)Br)cc1
inactive: [1] 2.8% | [2] 3.75% | [3] 1.9% | [4] -12.9% | [5] 1.5% | [6] 8.2%
